Source: PubChem BioAssay (National Center for Advancing Translational Sciences (NCATS))
A selection: hits, their analogues and other compounds. The true share with any hit is near 20%.
Pf growth 96h = P. falciparum growth inhibition at 96 hour, primary screen for plastid delayed-death inhibitors; 320,000 compounds, 6.9% hits; P. falciparum luciferase reporter growth, 96 h; Potency, µM (series often up to 28.7 µM), inactives show top-dose activity change, negative = inhibition, hits mostly inhibitors; further: potency means the concentration at half of the fitted maximal effect; on the % scale 0 is the no-effect control and ±100 the full control effect
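Two-generation exposure (96 h) targets delayed-death phenotype. Reporter parasites carrying integrated firefly luciferase, in red cells at 2% hematocrit and 0.05% parasitemia final, kept at 37 C, 5% CO2; luminescence loss indicates inhibition.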
CHX counter = affects cycloheximide protein synthesis inhibition readout, counter-screen | cell reporter, cycloheximide protein synthesis inhibition counterscreen | max response, % | 300,000 compounds, 12% hits | AID 2314; in the data active means max response mostly above about 13%, no sharp cut-off; inactive means mostly below about 14%; further: read at 38.3 µM for the half of the compounds with a filed dose; 0% is about no effect
Shiga inhibitor = inhibitors of Shiga toxin in Vero cells. Vero cells, Shiga toxin protein synthesis inhibition reporter. inhibition, % at 38.7 µM. 290,000 compounds, 9.2% hits. AID 2315; in the data active means inhibition mostly above about 28%, no sharp cut-off; inactive means mostly below about 43%; further: 0% is about no effect
Pf growth 48h = inhibits P. falciparum growth in the first generation, 48 h; 310,000 compounds, 5.9% hits; AID 504832; P. falciparum luciferase growth in erythrocytes, 48 h; Potency, µM (top dose mostly 28.7 µM), for the others: at the highest dose activity change, negative = inhibition, hits mostly inhibitors; further: potency means the concentration at half of the fitted maximal effect; on the % scale 0 is the no-effect control and ±100 the full control effect
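Here the parasites carry a stable luciferase gene and grow inside erythrocytes in Albumax-based RPMI medium with compound for one erythrocytic cycle. Activity is scored as loss of luminescent signal.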
HCMV inh = human cytomegalovirus inhibition; HFF cells, HCMV-luciferase reporter, 72 h; stronger effect = lower value; activity change, negative = inhibition, % at 57.5 µM; 410,000 compounds, 4.5% hits; in the data active means activity change below about -60%; inconclusive means no clear call, values can overlap the other calls; inactive means above about -39%; further: on the % scale 0 is the no-effect control and ±100 the full control effect
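Inhibition of viral replication was scored as loss of reporter luminescence in HFFs infected with HCMV-luciferase (MOI 1 PFU/cell) for 72 h; compounds tested at 2 doses, normalized to buffer and Salinomycin controls.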
Starred values were filed as active, the others as inactive; ? = inconclusive; . = no result given; [ ] = another dose, or the depositor's remark. Unless noted, the call rests on the fitted dose curve; in most records, active means well fitted inhibition curve with a large enough effect; inconclusive means small, poorly fitted or top-dose-only effect, or another doubt; inactive means no such curve, though single readings can be large or run the other way.

SMILES | Pf growth 96h | CHX counter | Shiga inhibitor | Pf growth 48h | HCMV inh
COCCCn1c(=O)c2ccccc2n(Cc2cc(C(=O)OC)ccc2OC)c1=O | 15% | 2 | -5 | 7.4µM* | -31
CCn1c(=O)n(-c2ccc(C)c(F)c2)c(=O)c2sc3ccccc3c21 | . | . | . | . | -6
COc1ccc(Nc2ncnc3ccccc23)c(OC)c1 | -15% | 8 | 13 | 64% | 25
COc1ccc(C(=O)NC(=S)NCc2ccco2)cc1Br | ? | 9 | 9 | ? | -38
CCOC(=O)c1c(NC(=O)CN2CCN(S(=O)(=O)c3cc(Cl)ccc3Cl)CC2)sc(C(=O)N(C)C)c1C | . | . | . | . | -90*
Cc1ccc(C)c(N2CCN(CCCNC(=O)c3cnn(-c4ccccc4Cl)c3C3CCN(C(=O)OC(C)(C)C)CC3)CC2)c1 | . | . | . | . | -105*
CCC12C(=O)C(CC)(C(c3ccccc3)=C1c1ccccc1)[C@@H]1C(=O)N(c3ccc(C)cc3)C(=O)C12 (some centres undefined) | ? | 6 | -6 | ? | -9
CCOc1ccccc1NC(=O)CN1C(=O)C(=O)N(Cc2ccco2)C1=O | 0% | -1 | -6 | 12µM* | 2
CC1CC2(CCCCC2)Nc2ccc3ccccc3c21 (centres undefined) | -21% | -2 | 10 | 10µM* | -35
COc1ccccc1N(Cc1cc2cccc(C)c2[nH]c1=O)C(=O)c1cccc(Cl)c1 | . | . | . | . | 3
COc1ccc(CCN(C)CCc2ccc(OC)c(OC)c2)cc1OC | . | . | . | . | -7
CCCCCCCNC(=O)C1(CC2CC(c3ccc(Cl)cc3)=NO2)CCN(C(=O)OC(C)(C)C)CC1 (centres undefined) | 5.2µM* | -1 | 14 | ? | 64
CCOc1cc(S(=O)(=O)NC2CCCCCC2)ccc1F | . | 23 | 41* | 8% | -8
COCCCn1c(SCC(=O)Nc2ccc(F)cc2)nc2c(sc3ccccc32)c1=O | . | . | . | . | 1
Cn1cccc1C(=S)N=P(C1CCCCC1)(N1CCOCC1)N1CCOCC1 | 8.3µM* | -1 | -14 | . | -24
COc1ccc(C(=O)COC(=O)c2ccn(C)n2)cc1 | 2% | 42* | 104* | 71% | 13
CCOC(=O)c1ncn2c1[C@@H]1CCNC1C(=O)c1cc(OC)ccc1-2 (some centres undefined) | -11% | . | . | -7% | -25
O=C(NCCc1ccccn1)c1ccc2nc(Cc3ccccc3F)oc2c1 | 14% | 62* | 105* | 33% | 18
COc1ccccc1C1c2c(C)nn(-c3ccccc3)c2NC(=O)C1NC(=O)c1ccccc1 (centres undefined) | ? | -2 | 5 | ? | ?
CCCC(O)c1nnc(Nc2cccc(Cl)c2)s1 (centres undefined) | . | . | . | . | -1
CN=c1scc(C)n1/N=C/c1cc(Br)c(O)c(Br)c1 | 17% | 18* | 51 | 5% | ?
CCc1ccc(-n2c(=O)c3c4c(sc3n(CC(=O)c3ccc(Cl)cc3)c2=O)CCC4)cc1 | . | . | . | . | -3
OCCN1CCN(CCCc2c3c(cc4c2CCC4)CCC3)CC1 | 12µM* | -2 | -22 | 12µM* | 12
O=C(Nc1ccc(S(=O)(=O)NCCc2ccccc2)cc1)c1ccco1 | . | 10 | 18 | 4% | ?
COc1ccc(-c2c3c(=O)n(C)c(=O)n(C)c3c3n2-c2ccccc2NC3c2ccc(O)cc2O)cc1 (centres undefined) | . | . | . | . | 1
SMILES | Pf growth 96h | CHX counter | Shiga inhibitor | Pf growth 48h | HCMV inh
CCOC(=O)c1ccc(NC(=O)NNC(=O)CCc2ccc(OC)cc2)cc1 | 38% | -1 | -1 | ? | -7
Cc1ccc(-c2nnn(CC(=O)N(Cc3ccccc3F)C(C(=O)NC3CCCC3)c3ccncc3)n2)o1 (centres undefined) | ? | -5 | 18 | 9.3µM* | 2
O=C(c1ccc(F)cc1)c1cn(Cc2ccccc2F)c2cc3c(cc2c1=O)OCCO3 | . | . | . | . | -37
O=C(Cn1cc(S(=O)(=O)N2CCCC2)c(S(=O)(=O)N2CCCC2)c1)Nc1cccc(F)c1 | . | . | . | . | -13
COc1ccccc1N1CCN(C(=O)CSc2nnc3n2C(C)(C)Cc2ccccc2-3)CC1 | 0% | -7 | -5 | ? | -92*
Cc1ccc(N(C)C(=O)N2CCN(c3ccccn3)CC2)cc1 | -22% | -2 | 14 | 0% | 2
O=C(NCc1ccco1)c1ccc2c(c1)N(Cc1ccc(Cl)cc1)C(=O)c1ccccc1S2 | . | . | . | . | -37
CCC(C)[C@H](NC(=O)[C@@H]1CSC2c3ccccc3C(=O)N21)C(=O)NCc1ccncc1 (some centres undefined) | ? | -2 | -1 | -19% | 21
O=C(COC(=O)c1ccccc1O)NCc1ccccc1Cl | . | . | . | . | -65*
